# In PubChem BioAssay AID652197 (Broad Institute, 2013):
# Out of some 340,000 compounds screened, about 500 (0.15%) were called active.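 The calls were made as follows: active = mean replicate inhibition of at least 30%, or all replicates individually reaching that 30% level; inactive = mean below 30% and not every replicate reaching it.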 For the sample, actives were picked, then their nearest neighbours and some compounds at random.
# Target: Endoplasmic reticulum aminopeptidase 1 (Homo sapiens) (UniProt Q9NZ08)
# Sequence (Q9NZ08 whole entry, looked up): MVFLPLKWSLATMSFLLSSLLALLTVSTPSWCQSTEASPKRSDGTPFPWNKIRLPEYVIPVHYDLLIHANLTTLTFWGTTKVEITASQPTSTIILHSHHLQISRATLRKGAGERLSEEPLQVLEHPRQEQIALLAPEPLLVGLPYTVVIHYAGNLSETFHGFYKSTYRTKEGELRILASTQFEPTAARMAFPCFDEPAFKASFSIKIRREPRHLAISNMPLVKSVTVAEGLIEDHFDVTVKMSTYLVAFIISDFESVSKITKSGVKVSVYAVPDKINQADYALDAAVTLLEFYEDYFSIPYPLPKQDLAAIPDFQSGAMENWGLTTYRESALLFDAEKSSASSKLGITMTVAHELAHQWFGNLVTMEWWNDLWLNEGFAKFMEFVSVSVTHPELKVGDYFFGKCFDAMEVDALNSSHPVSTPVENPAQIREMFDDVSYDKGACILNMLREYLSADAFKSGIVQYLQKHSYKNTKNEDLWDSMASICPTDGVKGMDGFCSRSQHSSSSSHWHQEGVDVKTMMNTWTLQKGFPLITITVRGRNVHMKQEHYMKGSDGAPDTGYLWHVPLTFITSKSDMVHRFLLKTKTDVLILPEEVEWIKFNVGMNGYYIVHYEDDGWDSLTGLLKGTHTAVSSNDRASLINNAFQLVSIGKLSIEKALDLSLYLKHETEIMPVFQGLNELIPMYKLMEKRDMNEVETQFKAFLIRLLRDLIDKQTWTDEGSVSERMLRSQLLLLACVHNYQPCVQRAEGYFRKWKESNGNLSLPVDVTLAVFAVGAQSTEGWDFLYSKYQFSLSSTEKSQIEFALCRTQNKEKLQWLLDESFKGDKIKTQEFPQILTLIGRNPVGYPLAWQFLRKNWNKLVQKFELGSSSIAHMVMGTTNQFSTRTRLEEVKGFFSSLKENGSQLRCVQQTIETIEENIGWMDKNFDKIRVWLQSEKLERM
# Test: inhibition of ERAP1 peptide trimming enzyme – biochemical, single point, plate reader, primary screen (AID 652197);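 also: 0% = neutral control wells and 100% = L-leucinethiol positive control wells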
# Details: recombinant ERAP1, Leu-AMC fluorescence, 60 min; at 10.7 µM; active compounds read high
row,SMILES,inhibition
1,O=C(Cc1ccccc1)N1C[C@@H]2[C@H](c3ccccc31)[C@@H](CO)N2C(=O)C1CCOCC1,-0.84% (inactive)
2,C[C@@H]1CCCCO[C@@H](CN(C)S(=O)(=O)c2cccs2)[C@H](C)CN([C@H](C)CO)C(=O)c2cc(NC(=O)CCCN(C)C)ccc2O1,0.521% (inactive)
3,Cc1ccc(CCCOC(=O)C[N+]2(C)CCCC2)cc1,106% (active)
4,O=C(C[C@H]1CC[C@H]2[C@@H](COC[C@@H](O)CN2Cc2nccs2)O1)NCc1ccccc1Cl,0.949% (inactive)
5,CN1CCCc2nc(-c3ccccc3)ccc21,0.84% (inactive)
6,COc1ccc(CNC(=O)C[C@H]2C[C@@H]3c4cc(NC(=O)NC5CCCC5)ccc4O[C@@H]3[C@H](CO)O2)cc1,2.29% (inactive)
7,O=C1C(Cl)=C(Oc2ccccc2)C(=O)c2ccccc21,4.33% (inactive)
8,CCC(=O)N[C@H]1CC[C@@H](CC(=O)NCC2CC2)O[C@@H]1CO,-1.77% (inactive)
9,COC(=O)/C=C\C(=O)Nc1cccc([N+](=O)[O-])c1,33.8% (active)
10,CCCC#Cc1ccc([C@H]2[C@H]3CN(C(=O)c4cccnc4)CC(=O)N3[C@H]2CO)cc1,-1.39% (inactive)
11,C[C@H]1CN([C@@H](C)CO)C(=O)Cc2cc(NC(=O)c3ccncc3)ccc2O[C@@H]1CN(C)C(=O)Nc1ccccc1,1.04% (inactive)
12,CNC(=O)C[C@H]1CC[C@@H]2[C@H](COc3ccc(NC(=O)Nc4ccc(F)c(F)c4)cc3C(=O)N2C)O1,0.113% (inactive)
13,C[C@@H]1CN([C@@H](C)CO)C(=O)c2cc(NC(=O)C3CCCCC3)ccc2O[C@@H](C)CCCCO[C@H]1CN(C)C(=O)CCC(F)(F)F,-1.11% (inactive)
14,Cc1c(C)c2c(OCC(=O)NCCCO)cc3c(c2oc1=O)CCC(C)(C)O3,1.62% (inactive)
15,COc1ccc(NC(=O)N(C)C[C@@H]2OCCCC[C@H](C)Oc3ccc(NS(=O)(=O)c4cccs4)cc3C(=O)N([C@@H](C)CO)C[C@@H]2C)cc1,-4.78% (inactive)
16,CO[C@@H]1CC[C@@H]2CCOc3ccc(C#N)cc3C(=O)N(C)C[C@@H](OC)[C@@H](C)C(=O)N(C)C[C@H]1O2,-4.56% (inactive)
17,CNC(=O)C[C@@H]1CC[C@@H]2[C@H](COC[C@@H](O)CN2S(=O)(=O)c2ccccc2Cl)O1,0.052% (inactive)
18,CN1CCCCC(NC(=O)C(C)(C)C)C1=O (centres undefined),-3.81% (inactive)
19,CCCN1C[C@H](C)[C@@H](OC)CN(C)C(=O)c2ccc(NC(=O)C3CCOCC3)cc2OC[C@@H]1C,-1.27% (inactive)
20,CC(C)NC(=O)N1[C@H](C(=O)N2CCc3ccccc3C2)[C@@H](CO)[C@@H]2Cn3c(cccc3=O)[C@@H]21,0.844% (inactive)
21,CC(C)NC(=O)N1CCCCN2[C@@H](CO)[C@@H](c3ccc(C#Cc4ccccc4)cc3)[C@@H]2C1,0.974% (inactive)
22,Nc1nc(NCC(=O)O)nc(N2CCCCCC2)c1[N+](=O)[O-],4.98% (inactive)

row,SMILES,inhibition
1,O=C(NCC[C@@H]1CC[C@@H](NS(=O)(=O)c2ccc(Cl)cc2)[C@@H](CO)O1)c1ccccc1F,-2.75% (inactive)
2,CO[C@H]1CN(C)C(=O)c2ccc(NC(=O)c3ccc4c(c3)OCO4)cc2OC[C@@H](C)NC[C@@H]1C,0.503% (inactive)
3,COc1ccc(C(=O)NCc2nnc(SCCOc3ccccc3)n2C)cc1,31.3% (active)
4,CCN(CC)CCn1cnc2c1c(=O)[nH]c(=O)n2Cc1ccccc1,-0.129% (inactive)
5,O=C(NCC1CC1)[C@@H]1[C@@H](CO)[C@@H]2Cn3c(ccc(C4=CCCC4)c3=O)[C@H]1N2CCC(F)(F)F,6.29% (inactive)
6,CCC(=O)N1CCC2(CC1)CN(S(C)(=O)=O)[C@@H](CO)c1c2c2ccc(OC)cc2n1C,-0.517% (inactive)
7,C[C@@H]1CN([C@@H](C)CO)C(=O)c2cc(C#CC3CCCCC3)cnc2O[C@H]1CN(C)C(=O)Cc1ccccn1,4.3% (inactive)
8,CN(C)Cc1cn(CC[C@H]2CC[C@@H](NS(=O)(=O)c3ccccc3)[C@H](CO)O2)nn1,-0.48% (inactive)
9,CO[C@H]1CN(C)C(=O)c2ccc(NC(=O)C3CC3)cc2OC[C@@H](C)N(C(=O)CN2CCOCC2)C[C@H]1C,5.08% (inactive)
10,O=C(C[C@@H]1C=C[C@H](NC(=O)Nc2ccccc2F)[C@H](CO)O1)NCc1ccc(F)cc1,-4.09% (inactive)
11,CCC(=O)N1CC2(C1)[C@@H](c1ccc(C3=CCCC3)cc1)[C@@H](CO)N2C(=O)COC,-3.58% (inactive)
12,COc1ccccc1CN1[C@H](CO)[C@@H](c2ccccc2)C12CN(C(=O)c1cnccn1)C2,0.797% (inactive)
13,CN1CCN(C(=O)C[C@H]2CC[C@H]3[C@@H](COC[C@H](O)CN3CC3CCCC3)O2)CC1,1.07% (inactive)
14,COc1ccc2c3c([nH]c2c1)[C@@H](CO)N(S(C)(=O)=O)CC31CN(CC2CC2)C1,-2.67% (inactive)
15,NCC[C@H]1CC[C@H](NC(=O)C2CC2)[C@@H](CO)O1,2.22% (inactive)
16,C/C=C/c1ccc([C@H]2[C@@H](CO)N(C(=O)CN(C)C)C23CN(C(=O)C2CCCC2)C3)cc1,-0.32% (inactive)
17,Nc1nc2c(ncn2[C@@H]2O[C@H](C(=O)N[C@H](Cc3ccccc3)C(=O)NCC3CCCCC3)[C@@H](O)[C@H]2O)c(=O)[nH]1,2.44% (inactive)
18,COCCNC(=O)Nc1ccc2nc(-c3ccco3)c(-c3ccco3)nc2c1,30.5% (active)
19,C[C@@H]1CN([C@H](C)CO)C(=O)c2cc(NS(=O)(=O)c3cn(C)cn3)ccc2O[C@@H](C)CCCCO[C@H]1CN(C)C,11.1% (inactive)
20,CN1c2ccc(Br)cc2[C@@H]2[C@@H](CCN2S(=O)(=O)c2ccc(F)cc2)[C@@H]1CO,-0.368% (inactive)
21,O=C(C[C@H]1C[C@@H]2c3cc(NS(=O)(=O)c4ccc(F)cc4)ccc3O[C@@H]2[C@H](CO)O1)NCc1cccc(F)c1,-2.83% (inactive)
22,COc1ccc(CCNC(=O)COC(=O)c2cnc(Cl)c(Cl)c2)cc1,-0.478% (inactive)
